# Reference: PubChem BioAssay
# The list shows a part of the results. A number with no mark means an inactive call. Calls of active or inactive are those of the source.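 How the source made its calls, unless noted: active means mean inhibition across three repeats above about 21% taken from the earlier screen (limit read from the data); inactive means the rest.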
# Target: Serine protease HTRA1 (Homo sapiens) (UniProt Q92743)
# Assay: HTRA1 protease inhibitors, retest, confirmation, biochemical, fluorescence polarization (AID 540248;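 active means mean inhibition over three repeats above a set limit taken from the earlier primary screen, cut at about 37% in these data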;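 further: 0% = HTRA1 with DMSO and 100% = wells lacking HTRA1; inhibitors block probe binding so polarization drops and inhibition rises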)
# Details: recombinant HTRA1, FP-rhodamine activity-based probe, at 5.96 µM, active compounds read high
row,Compound,inhibition
1,CC(=O)Nc1ccc(S(=O)(=O)Nc2ccc(N3CCCCC3)cc2)cc1,63.4% (active)
2,CC(=O)N1CCN(c2ccc(NCc3ccc(C(C)C)cc3)cc2)CC1,12.7%
3,CC(=N\NC(=O)c1cc(Br)ccc1O)/C(=N/O)C(=O)Nc1ccccc1,55.9% (active)
4,O=Nc1c(O)cc(O)c2ccccc12,10.1%
5,CC[C@@H]1Cc2cc(O)ccc2C2=C1c1ccc(O)cc1C[C@H]2CC,47% (active)
6,Oc1c(CN2CCN(c3ccc(F)cc3)CC2)cc(Cl)c2cccnc12,50.9% (active)
7,CCN1CCN(C(c2cccnc2)c2cc(Cl)c3cccnc3c2O)CC1 (centres undefined),67.8% (active)
8,COc1cccc2c1C(=O)c1c(O)c3c(c(O)c1C2=O)CC(O)(C(C)=NNC(=O)c1ccc(Cl)c(Cl)c1)CC3OC1CC(N)C(O)C(C)O1 (centres undefined),69.6% (active)
9,COc1cccc2sc(NNC(=O)c3nc4ccccc4s3)nc12,130% (active)
10,Cc1cc(-c2csc(N)n2)c(C)n1-c1ccccc1,28.5%
11,COc1ccccc1C1=Nc2cccc3cccc(c23)N1,67.4% (active)
12,COc1cnc(-c2ccccn2)nc1Oc1ccc(C(C)(C)C)cc1,53.5% (active)
13,COc1cccc(/C=N/Nc2ccc(S(=O)(=O)Nc3ccccc3C(=O)O)cc2[N+](=O)[O-])c1O,25.5%
14,Brc1ccccc1C1Nc2cccc3cccc(c23)N1,2.05%
15,CCOC(=O)C1Nc2ccc(C(F)(F)F)cc2C2C=CCC12 (centres undefined),30.3%
16,Oc1c(CN2CCCC2)cc(COCc2ccccc2)c2cccnc12,80% (active)

# Target: Toll-like receptor 9 (Homo sapiens) (UniProt Q9NR96)
# Sequence (Q9NR96 whole entry, looked up): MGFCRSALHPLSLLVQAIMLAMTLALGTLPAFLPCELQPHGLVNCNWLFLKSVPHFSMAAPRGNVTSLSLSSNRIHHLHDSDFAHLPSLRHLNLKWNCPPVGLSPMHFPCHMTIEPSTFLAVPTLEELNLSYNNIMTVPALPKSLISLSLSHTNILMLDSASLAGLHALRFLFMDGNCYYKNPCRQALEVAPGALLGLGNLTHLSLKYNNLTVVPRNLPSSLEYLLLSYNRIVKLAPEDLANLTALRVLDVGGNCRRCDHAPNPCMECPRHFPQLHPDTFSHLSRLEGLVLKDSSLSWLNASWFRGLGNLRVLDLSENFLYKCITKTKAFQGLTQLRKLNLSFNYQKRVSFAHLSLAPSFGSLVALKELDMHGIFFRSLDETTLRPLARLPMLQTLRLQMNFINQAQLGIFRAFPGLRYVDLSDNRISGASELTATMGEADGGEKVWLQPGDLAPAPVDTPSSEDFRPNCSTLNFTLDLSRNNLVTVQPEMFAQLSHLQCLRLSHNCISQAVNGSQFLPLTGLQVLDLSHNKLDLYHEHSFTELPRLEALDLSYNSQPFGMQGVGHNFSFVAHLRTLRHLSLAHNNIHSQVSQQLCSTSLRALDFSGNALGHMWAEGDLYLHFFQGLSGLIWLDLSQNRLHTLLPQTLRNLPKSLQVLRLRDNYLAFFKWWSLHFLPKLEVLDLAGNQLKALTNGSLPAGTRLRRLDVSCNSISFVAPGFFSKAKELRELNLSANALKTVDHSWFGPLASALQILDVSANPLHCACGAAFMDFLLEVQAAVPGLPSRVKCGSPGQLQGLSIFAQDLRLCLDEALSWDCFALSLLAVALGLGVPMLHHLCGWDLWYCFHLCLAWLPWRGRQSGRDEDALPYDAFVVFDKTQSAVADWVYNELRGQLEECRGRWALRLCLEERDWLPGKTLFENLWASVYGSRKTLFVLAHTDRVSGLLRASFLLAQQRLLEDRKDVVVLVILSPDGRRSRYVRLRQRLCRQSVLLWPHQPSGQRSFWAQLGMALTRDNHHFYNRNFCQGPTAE
# Assay: TLR9-MyD88 association inhibitors, retest, confirmation, cell-based, CHO, BLA complementation, fluorescence, triplicate (AID 540250);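 further: blue over green emission ratio reports constitutive TLR9 MyD88 association via BLA complementation; 0% = DMSO vehicle wells and 100% = clavulanate BLA inhibitor wells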
# Details: CCF4 FRET ratio, at 4.98 µM, active compounds read high
row,Compound,inhibition
1,O=C(COC(=O)c1c2c(nc3ccccc13)/C(=C\c1cccs1)CCC2)Nc1ccccc1Cl,11.4%
2,NS(=O)(=O)c1ccc(NC(=O)COC(=O)c2c3c(nc4ccccc24)/C(=C\c2ccc4c(c2)OCO4)CCC3)cc1,17.9%
3,O=C(CCN1C(=O)c2ccccc2C1=O)NNC(=O)c1ccc(Cl)cc1Cl,-3.93%
4,CCOc1ccc(C2=CC(c3ccccc3)n3ncnc3N2)cc1 (centres undefined),-2.09%
5,Cc1cccc(NC(=O)c2nc(S(=O)(=O)Cc3ccccc3)ncc2Cl)c1,46.4% (active)
6,O=[N+]([O-])c1ccc(N/N=C/c2ccccc2)cc1,13.7%
7,COC(=O)Cc1cc(=O)oc2c(C)c(O)ccc12,13.3%
8,Cc1cccc(CS(=O)(=O)c2ncc(Cl)c(C(=O)Nc3ccc(F)cc3)n2)c1,38.1% (active)
9,COc1ccc(OC)c(N=Cc2c(O)[nH]c3ccccc23)c1,-1.61%
10,COc1ccc(-c2nc3cnccn3c2NC2CCCCC2)cc1-c1cccc(Cl)c1,25.7% (active)
11,Oc1ccc2ccc3cccc[n+]3c2c1,11.3%
12,COc1ccccc1CSc1ncc(-c2ccc([N+](=O)[O-])cc2)[nH]1,5.87%
13,C[N+](C)(C)CCNC(=O)c1cc[n+](Cc2ccccc2)c(/C=N/O)c1,7.66%
14,CS(=O)(=O)c1sc2nc(-c3ccccc3)cc(-c3ccccc3)c2c1N,31.1% (active)
15,O=C1C(Cl)=C(Oc2ccccc2)C(=O)c2ccccc21,79% (active)
16,COc1cc(C(=O)N2C(=O)c3cccc(N)c3C2=O)cc(OC)c1OC,11.4%
17,COc1ccc(-c2cc(C(F)(F)F)nc(S(C)(=O)=O)n2)cc1OC,28.8% (active)
18,CNC(=S)N/N=C/c1ccc(OCc2ccccc2)c(Br)c1,27.6% (active)
19,Cc1cc(C)nc(SCc2ccccc2C#N)n1,1.99%
20,COc1ccccc1/C=C/C(=O)OCC(=O)NC1CCCCCC1,-4.73%
21,O=[N+]([O-])c1c(NCCO)cc(Sc2nc3ccccc3s2)c2nonc12,71.1% (active)
22,COc1ccc(-c2nn(-c3ccccc3)cc2/C=N/Nc2ccccn2)cc1OC,2.6%
23,CC1(C)CC(=O)C(C2c3ccccc3S(=O)(=O)c3ccccc32)C(=O)C1,-5.15%
24,Cc1cc2oc3ccc(NCCC4CCCN4C)cc3c(=O)c2cc1C (centres undefined),19.1%

# Tested on: not listed separately
# Assay: beta-lactamase reporter inhibitors in CHO cells, artefact control for TLR9-MyD88 binding inhibitor project, cell-based, fluorescence (AID 540251;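 active means mean inhibition above a 50% cutoff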;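 further: counterscreen of TLR9-MyD88 hits on CMV-driven BLA in CHO-K1 cells; 0% = DMSO alone and 100% = clavulanate blocking BLA; higher means less blue over green ratio so more BLA blockade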)
# Details: CHO-BLA cells, CCF4 FRET ratio, at 4.98 µM, active compounds read high
row,Compound,inhibition
1,O=C(COC(=O)c1c2c(nc3ccccc13)/C(=C\c1cccs1)CCC2)Nc1ccccc1Cl,18.4%
2,NS(=O)(=O)c1ccc(NC(=O)COC(=O)c2c3c(nc4ccccc24)/C(=C\c2ccc4c(c2)OCO4)CCC3)cc1,22.2%
3,O=C(CCN1C(=O)c2ccccc2C1=O)NNC(=O)c1ccc(Cl)cc1Cl,-2.36%
4,CCOc1ccc(C2=CC(c3ccccc3)n3ncnc3N2)cc1 (centres undefined),-1.41%
5,Cc1cccc(NC(=O)c2nc(S(=O)(=O)Cc3ccccc3)ncc2Cl)c1,43.2%
6,O=[N+]([O-])c1ccc(N/N=C/c2ccccc2)cc1,10.7%
7,COC(=O)Cc1cc(=O)oc2c(C)c(O)ccc12,16.3%
8,Cc1cccc(CS(=O)(=O)c2ncc(Cl)c(C(=O)Nc3ccc(F)cc3)n2)c1,20.7%
9,COc1ccc(OC)c(N=Cc2c(O)[nH]c3ccccc23)c1,1.7%
10,COc1ccc(-c2nc3cnccn3c2NC2CCCCC2)cc1-c1cccc(Cl)c1,29.5%
11,Oc1ccc2ccc3cccc[n+]3c2c1,11.8%
12,COc1ccccc1CSc1ncc(-c2ccc([N+](=O)[O-])cc2)[nH]1,9.21%
13,C[N+](C)(C)CCNC(=O)c1cc[n+](Cc2ccccc2)c(/C=N/O)c1,6.76%
14,CS(=O)(=O)c1sc2nc(-c3ccccc3)cc(-c3ccccc3)c2c1N,31.6%
15,O=C1C(Cl)=C(Oc2ccccc2)C(=O)c2ccccc21,17.5%
16,COc1cc(C(=O)N2C(=O)c3cccc(N)c3C2=O)cc(OC)c1OC,13.3%
17,COc1ccc(-c2cc(C(F)(F)F)nc(S(C)(=O)=O)n2)cc1OC,5.84%
18,CNC(=S)N/N=C/c1ccc(OCc2ccccc2)c(Br)c1,27.6%
19,Cc1cc(C)nc(SCc2ccccc2C#N)n1,0.68%
20,COc1ccccc1/C=C/C(=O)OCC(=O)NC1CCCCCC1,-6.03%
21,O=[N+]([O-])c1c(NCCO)cc(Sc2nc3ccccc3s2)c2nonc12,17.3%
22,COc1ccc(-c2nn(-c3ccccc3)cc2/C=N/Nc2ccccn2)cc1OC,2.28%
23,CC1(C)CC(=O)C(C2c3ccccc3S(=O)(=O)c3ccccc32)C(=O)C1,-0.53%
24,Cc1cc2oc3ccc(NCCC4CCCN4C)cc3c(=O)c2cc1C (centres undefined),16.7%
